RAD52 inh: inhibitors of human RAD52 DNA annealing. P43351. recombinant RAD52 DNA annealing, FRET fluorescence. inhibition, % at 18.7 µM. 0.46% of 360,000 active;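 active = every replicate showing at least 50% inhibition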
Target sequence (P43351 whole entry, looked up): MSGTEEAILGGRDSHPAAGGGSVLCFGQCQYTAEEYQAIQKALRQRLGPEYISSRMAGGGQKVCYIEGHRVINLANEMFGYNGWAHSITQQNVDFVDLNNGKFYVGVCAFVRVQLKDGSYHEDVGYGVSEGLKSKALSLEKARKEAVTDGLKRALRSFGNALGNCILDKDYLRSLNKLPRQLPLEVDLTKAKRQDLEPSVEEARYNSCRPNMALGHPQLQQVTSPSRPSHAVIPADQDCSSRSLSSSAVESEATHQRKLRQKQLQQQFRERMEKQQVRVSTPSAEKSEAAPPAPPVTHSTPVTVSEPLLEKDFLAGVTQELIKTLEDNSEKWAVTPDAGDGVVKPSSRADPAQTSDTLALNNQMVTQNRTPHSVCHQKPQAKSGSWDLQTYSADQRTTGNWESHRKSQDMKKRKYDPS
FGF22 binding: binders of recombinant human FGF22 by thermal shift | Q9HCT0 | SYPRO orange fluorescence; percent of sucrose octasulfate shift, DMSO zero | activity (Tm shift, normalised), % at 9.99 µM | 1.5% of 340,000 active | AID 651658;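 active = mean Tm shift, scaled 0 neutral to 100 positive control, at about 1.3% or above, every replicate too, limit read from the data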
AF4-AF9 inh: inhibitors of human MLL-AF4/AF9 interaction | P42568 | AlphaScreen, biotin-AF4 peptide binding to FLAG-AF9 | inhibition, % at 10 µM | 0.47% of 350,000 active | AID 651704;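 active = every replicate reaching a set inhibition limit, whatever the replicate mean, cut at about 25% in these data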;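 note: 0% = plate neutral control median and 100% = total signal loss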
ERAP1 inh: blocks human ERAP1 aminopeptidase activity. recombinant ERAP1, Leu-AMC fluorescence, 60 min. inhibition, % at 10.7 µM. Q9NZ08. 0.15% of 340,000 active. AID 652197;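 active = mean replicate inhibition of at least 30%, or all replicates individually reaching that 30% level; inactive = mean below 30% and not every replicate reaching it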;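 note: 0% = neutral control wells and 100% = L-leucinethiol positive control wells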
DENV2 CPE: inhibitors of DENV2 cytopathic effect; CPE inhibition, % at 9.99 µM; 1.7% of 350,000 active; DENV2-infected cells, cytopathic effect rescue, plate reader; in the data active = CPE inhibition above about 20%, passing the limit was not always enough; tested in BHK-21 cells;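 note: 0% = median of neutral control wells and 100% = median of positive control wells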
Starred values were filed as active, the others as inactive; ? = inconclusive; . = no result shown. Hits are enriched below; roughly 4% of the tested compounds scored in any of these assays.

SMILES | RAD52 inh | FGF22 binding | AF4-AF9 inh | ERAP1 inh | DENV2 CPE
CCCC(=O)Nc1ccc2c(c1)OC[C@@H](C)N(C(=O)c1ccncc1)C[C@@H](C)[C@H](OC)CN(C)C2=O | -1.0 | 0.1 | -1.9 | 0.8 | 2.9
Cc1ccc(N=C2c3ccccc3C(=O)C2[N+](=O)[O-])cc1C (stereo not given) | -3.0 | 43.3* | -1.9 | 0.9 | ?
Cc1cc(OCC(=O)NC(Cc2ccc(Cl)cc2)C(=O)O)c2c(C)c(C)c(=O)oc2c1 (stereo not given) | -8.1 | 0.2 | 1.4 | 23.4 | 91.9*
O=C(COc1cccc(Br)c1)N/N=C/C(=O)c1ccccc1 | -11.5 | 42.9* | 0.6 | -0.5 | 4.7
Cc1nn(C)cc1NC(=O)C[C@@H]1CC[C@H]2[C@@H](COc3ccc(NC(=O)NC(C)C)cc3C(=O)N2C)O1 | 9.1 | 0.5 | -2.0 | -2.5 | -5.5
O=C(C1CCOCC1)N1C[C@H]2[C@@H](c3ccccc31)[C@@H](CO)N2Cc1ccc(Cl)cc1 | -11.6 | 0.1 | -5.4 | -0.6 | 2.8
CO[C@H]1CN(C)C(=O)c2cc(NC(C)=O)ccc2OC[C@@H](C)N(C(=O)CN(C)C)C[C@H]1C | 7.1 | -0.2 | -1.5 | -2.8 | 2.7
CCC(=O)N1CC(=O)N2[C@H](C1)[C@@H](c1ccc(-c3ccccc3F)cc1)[C@@H]2CO | 2.0 | . | -3.0 | . | 9.1
CCOc1ccc(NC(=O)c2ccc(NC(=O)c3ccc(CN4CCOCC4)cc3)cc2)cc1 | -15.9 | 1.2 | -26.2 | . | -1.6
COc1ccc(NCC(O)COc2ccc(C(C)(C)C)cc2)cc1 (stereo not given) | -6.3 | 0.5 | 7.2 | -0.3 | -7.6
CCCCC(=O)Nc1cccc(C(C)O)c1 (stereo not given) | -7.1 | 43.3* | -0.8 | 2.3 | 8.7
Cc1noc(C)c1NC(=O)N(C)C[C@H]1Oc2ncc(C#CCN(C)C)cc2C(=O)N([C@H](C)CO)C[C@H]1C | -11.6 | 0.0 | -0.8 | -0.9 | -9.6
Cc1cccc(S(=O)(=O)N2C[C@H]3[C@@H](c4ccccc42)[C@@H](CO)N3C(=O)c2ccccc2)c1 | -14.5 | 0.8 | 0.1 | -1.7 | 57.2*
Fc1ccc(CCN2CCN=C2Nc2ccccc2)cc1 | -13.0 | -0.2 | -5.6 | -0.2 | 124.4*
CC(C)(C)c1ccc(S(=O)(=O)NC(=O)C2(C)CCN2C(=O)Cc2cccc3ccccc23)cc1 (stereo not given) | -14.7 | 6.1* | -7.2 | -4.3 | 11.1
COc1ccc(S(=O)(=O)Nc2ccc3c(c2)C(=O)N([C@@H](C)CO)C[C@@H](C)[C@@H](CN(C)Cc2ccc4c(c2)OCO4)OCCCC[C@H](C)O3)cc1 | -0.8 | -0.1 | -0.6 | -4.5 | 22.0*
Cc1noc(C)c1NC(=O)Nc1ccc2c(c1)C(=O)N([C@H](C)CO)C[C@@H](C)[C@@H](CN(C)C(=O)Nc1ccc(F)cc1)O2 | 0.6 | -0.1 | ? | 0.0 | -1.6
O=C(C[C@H]1C=C[C@@H](NC(=O)CC2CC2)[C@@H](CO)O1)NCc1ccccc1 | 7.8 | . | -3.3 | 3.3 | 7.7
CC(C)(CO)NCC(O)Cn1cc(C=O)c2ccccc21 (stereo not given) | -6.8 | 43.1* | -2.4 | 0.2 | -1.3
Cc1ccc(S(=O)(=O)N[C@H]2CC[C@@H](CCNC(=O)C3CCOCC3)O[C@H]2CO)cc1 | 4.3 | 1.0 | -6.8 | 6.0 | 22.1*
C[C@H]1CCCCO[C@@H](CN(C)C(=O)CCCN(C)C)[C@@H](C)CN([C@@H](C)CO)C(=O)c2cc(NC(=O)c3ccncc3)ccc2O1 | 16.3 | 0.1 | -18.5 | -1.8 | 4.0
C=CCN1C=C2C(=O)C(C)(OC(=O)CCC(=O)OC)C(=O)C=C2C=C1C1CC1 (stereo not given) | -58.1 | -0.1 | 0.9 | 0.9 | 49.7*
CO[C@H]1CN(C)C(=O)c2cc(NC(C)=O)ccc2OC[C@@H](C)N(Cc2cc(F)ccc2F)C[C@H]1C | -3.4 | 0.0 | 1.9 | 1.1 | -5.1
O=C(NCC[C@@H]1CC[C@H](NC(=O)c2ccc3c(c2)OCO3)[C@H](CO)O1)Nc1cc(F)ccc1F | 0.1 | 0.0 | 5.4 | -0.2 | ?
CN1C(=O)c2cc(NC(=O)C3CCCC3)ccc2OC[C@H]2O[C@H](CC(=O)NCC(F)(F)F)CC[C@H]21 | -4.9 | 0.0 | 0.1 | -1.6 | -7.9

Bioassay records from PubChem.
